BRCA1 expr up = BRCA1 expression activation; 1.1% of 380,000 active; MCF7-BRCA1-FFLuc reporter, luminescence, 48 h; response scale: scaled: vehicle 0%, 10 µM genistein 100%; Potency, µM (highest dose often 46.1 µM), for the others: at the highest dose activation, actives largely listed as activators; AID 624202; note: nearly all actives have a fitted effect of over 80% in size
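Quantitative HTS in MCF7 cells stably reporting BRCA1 expression via firefly luciferase. Compound treatment lasts 48 h at 37 °C in phenol-red free MEM. Activation is expressed relative to genistein at 10 microM and DMSO.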
Integrin act MD = activators of alpha7 integrin expression for muscular dystrophy; alpha7betagal myoblasts, beta-gal FDG fluorescence, 48 h; Potency, µM (doses to about 38.3 µM), for inactives: at the top dose activation, most hits filed as activators; 0.064% of 350,000 active; AID 624291;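 note: 100% = response of the positive control SU9516; nearly all actives have a fitted effect of over 60% in size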
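Alpha7betagal+/- myoblasts (passage 13) were plated 16-24 hr, then exposed to compounds (1:260 dilution of DMSO stock) for 48 hours at 37C. After MPER lysis, β-galactosidase reporter activity was read as FDG fluorescence (ex 480/em 540) after 30 minutes.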
GLP1R inv ag = inverse agonists of human GLP-1 receptor | P43220 | AID 624417 | Potency, µM (highest dose often 38.3 µM), without a hit: at the top dose activity change, negative = inhibition, most hits filed as inhibitors | HEK293 GLP-1R CRE-luciferase, luminescence, 24 h; GLP-1R form is constitutively active | 1.6% of 410,000 active; note: % is set by controls: 0 for no effect and ±100 for the full control effect; nearly all actives have a fitted effect of over 55% in size
Target sequence (P43220 whole entry, looked up): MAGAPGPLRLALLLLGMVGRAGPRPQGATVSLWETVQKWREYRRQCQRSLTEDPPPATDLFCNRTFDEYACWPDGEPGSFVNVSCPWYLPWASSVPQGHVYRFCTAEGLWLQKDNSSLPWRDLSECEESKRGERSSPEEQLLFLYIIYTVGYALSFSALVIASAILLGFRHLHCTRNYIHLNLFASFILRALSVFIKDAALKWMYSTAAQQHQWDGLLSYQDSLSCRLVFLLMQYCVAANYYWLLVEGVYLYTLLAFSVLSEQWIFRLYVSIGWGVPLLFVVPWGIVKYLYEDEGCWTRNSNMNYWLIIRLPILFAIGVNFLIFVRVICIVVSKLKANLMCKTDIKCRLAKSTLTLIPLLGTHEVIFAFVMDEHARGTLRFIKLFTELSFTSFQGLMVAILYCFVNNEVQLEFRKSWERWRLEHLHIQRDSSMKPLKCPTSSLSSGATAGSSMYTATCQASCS
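Inverse agonists were sought by their lowering of basal cAMP reporter luciferase output in HEK293 cells stably carrying constitutively active human GLP-1R, after 24 h compound treatment.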
HEK293 tox = cytotoxicity counter-screen for GLP-1 receptor inverse agonists; 0.13% of 410,000 active; Potency, µM (titrated, usually from 38.3 µM), for the others: top-dose activity change, negative = inhibition, most hits filed as inhibitors; HEK293 cAMP-luciferase reporter cells, luminescence, 24 h;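 note: loss of luciferase light is scored as toxicity; % is set by controls: 0 for no effect and ±100 for the full control effect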
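Here, cytotoxicity is scored as loss of luminescence. The MLSMR collection was tested on cells seeded in medium containing 10% Nu serum, with a 24 hr compound exposure preceded by 12 hours of culture.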
GLP1R ag = activates the human GLP-1 receptor; P43220; HEK293 GLP-1R CRE-luciferase, luminescence, 4-6 h; cells express a hypersensitive GLP-1R form; Potency, µM (doses to about 45.6 µM), without a hit: top-dose activation, most hits filed as activators; 0.007% of 380,000 active; AID 624172; note: % of control where 0% means no effect
* = called active by the depositor. This is a sample that favours compounds with a hit; in the whole collection about 2.7% have one here. Calls come from the whole dose curve; as a rule, active = well fitted curve in the direction sought with a large enough effect; inconclusive = small, poorly fitted or top-dose-only effect, or another doubt; inactive = no such curve, though single readings can be large; an effect the other way counts as inactive or inconclusive. Potency is the fitted concentration of half-maximal effect.

CCC(Cn1nnc2ccccc2c1=O)NC(=O)Nc1ccccc1Cl (configuration not stated) was read as BRCA1 expr up -4.9%, GLP1R inv ag 9.8% and HEK293 tox -3.9%.
For Cc1ccc(-c2ccc(/C=N/N3C(=O)C4C5C=CC(C6CC56)C4C3=O)o2)c([N+](=O)[O-])c1 (configuration not stated) the results were BRCA1 expr up 1.7%, Integrin act MD -3.8%, GLP1R inv ag 3.55µM*, HEK293 tox -26.5% and GLP1R ag 1.6%.
CCOCCc1nn2c(=O)cc(COC(=O)c3ccccc3NC(=O)CC(C)C)nc2s1 was read as GLP1R inv ag 5.2% and HEK293 tox -11.9%.
`O=C(c1ccc(S(=O)(=O)Nc2cccc(C(F)(F)F)c2)cc1)N1CCN(c2ccccc2O)CC1` gave BRCA1 expr up -46.3%, Integrin act MD 7.2%, GLP1R inv ag 10µM*, HEK293 tox 2.3% and GLP1R ag 2.6%.
`C#CCCc1cscc1/C=[N+](\[O-])c1ccc(C(=O)OCC)cc1` gave BRCA1 expr up 6.31µM*, Integrin act MD -11.2%, GLP1R inv ag 5.4%, HEK293 tox -7.9% and GLP1R ag -0.2%.
For Cc1ccc(-n2c(C)cc(/C=C3\SC(=O)NC3=O)c2C)cc1 the results were BRCA1 expr up inconclusive, Integrin act MD -17.5%, GLP1R inv ag -18.0%, HEK293 tox 0.1% and GLP1R ag -4.8%.
`Cc1ccc(Nc2nnc(-c3ccc4c(c3)OCO4)o2)c(C)c1` gave BRCA1 expr up 10µM*, Integrin act MD 7.7%, GLP1R inv ag 10.0%, HEK293 tox -0.1% and GLP1R ag -6.9%.
Screening Cc1ccc(-n2ncc(C(=O)Nc3cc(Cl)ccc3Cl)c2C2CCNCC2)cc1 returned BRCA1 expr up -32.0%, Integrin act MD -58.2%, GLP1R inv ag 7.08µM*, HEK293 tox 0.0% and GLP1R ag 0.0%.
Screening CN(C)c1cccc(C(=O)Nc2ccc(N3CCOCC3)cc2)c1 returned BRCA1 expr up 11.2µM*, Integrin act MD 13.8%, GLP1R inv ag 6.1%, HEK293 tox -0.7% and GLP1R ag 12.5%.
`CCCCCCCOc1ccc(CC(=O)NO)cc1` gave BRCA1 expr up -33.9%.
COc1ccc(CNC(=O)C2CCN(c3nc4ccccc4[nH]3)CC2)c(OC)c1 was read as GLP1R inv ag -2.6% and HEK293 tox -12.6%.
For O=C(CC(c1ccccc1)c1cc(Br)ccc1O)NCc1ccco1 (configuration not stated) the results were BRCA1 expr up -32.5%, Integrin act MD -2.2%, GLP1R inv ag 11.2µM*, HEK293 tox -9.9% and GLP1R ag -18.1%.
`CCC(/C=C1\Sc2ccc(OC)cc2N1CCO)=C\c1sc2ccc(OC)cc2[n+]1CCO` gave BRCA1 expr up -73.6%, Integrin act MD -32.7%, GLP1R inv ag 10µM*, HEK293 tox -18.3% and GLP1R ag 3.0%.
Cc1ccc(C(C)C)cc1-n1nnc(-c2cccc(Cc3ccc4ccccc4c3)c2)c1C(C)O (configuration not stated) was read as BRCA1 expr up -29.2%, Integrin act MD -53.0%, GLP1R inv ag 3.55µM*, HEK293 tox -0.1% and GLP1R ag -1.2%.
Screening Cc1ccc(NC(=O)Cn2nnc(-c3nc(-c4ccc(Cl)cc4)no3)c2N)cc1C returned GLP1R inv ag 2.1% and HEK293 tox 6.0%.
For C[C@@H](O[C@H]1OCCN(Cc2n[nH]c(=O)[nH]2)[C@@H]1c1ccc(F)cc1)c1cc(C(F)(F)F)cc(C(F)(F)F)c1 the results were GLP1R ag 4.9%.
For COC(=O)C(CCSC)NC(=O)c1cc2c(n(-c3ccc(C)cc3)c1=O)CC(C)(C)CC2=O (configuration not stated) the results were BRCA1 expr up 9.4%, GLP1R inv ag -2.8%, HEK293 tox 7.4% and GLP1R ag 2.7%.
Screening O=C(Nc1ccccc1)N(Cc1cccc(Cl)c1)c1ccccn1 returned GLP1R inv ag inconclusive and HEK293 tox 5.4%.
For O=C(Nc1ccc(OC(F)F)cc1)Nc1cccc(C(F)(F)F)c1 the results were BRCA1 expr up -75.8%, Integrin act MD -48.6%, GLP1R inv ag 4.47µM*, HEK293 tox inconclusive and GLP1R ag -4.7%.
For COc1cc(C(=O)Oc2ccccc2/C=N/NC(=O)c2ccc(Cl)cc2Cl)cc(OC)c1OC the results were BRCA1 expr up -25.5%, Integrin act MD -44.7%, GLP1R inv ag 2.24µM*, HEK293 tox -35.4% and GLP1R ag 1.6%.
For CCn1nc(C)c2c(-c3ccccc3)cc(=O)n(C(C)C(=O)NCCc3ccc(Cl)cc3)c21 (configuration not stated) the results were GLP1R inv ag inconclusive and HEK293 tox 0.2%.
COc1ccc(-c2cn3cccnc3n2)cc1Br was read as BRCA1 expr up 11.2µM*, Integrin act MD 13.0%, GLP1R inv ag 136.1%, HEK293 tox 0.1% and GLP1R ag 16.8%.
For O=C(CCl)N=c1sccn1Cc1ccc(Cl)cc1Cl the results were BRCA1 expr up -34.1%, Integrin act MD -64.0%, GLP1R inv ag 10µM*, HEK293 tox inconclusive and GLP1R ag 6.4%.
Screening CC(C)(CN1CCNCC1)NS(=O)(=O)c1ccc(Cl)cc1 returned BRCA1 expr up -29.7%, Integrin act MD -56.3%, GLP1R inv ag 2µM*, HEK293 tox inconclusive and GLP1R ag 14.2%.
CCOc1nc(Nc2ccc(OC)c(Cl)c2)nc(N2CCN(c3ccc(OC)cc3)CC2)n1 was read as BRCA1 expr up -28.6%, Integrin act MD 3.2%, GLP1R inv ag 4.47µM*, HEK293 tox 20.8% and GLP1R ag 11.5%.
For Cc1cc2ncn(-c3ncnc4sc5c(c34)CCCC5)c2cc1C the results were BRCA1 expr up -15.9%, Integrin act MD -4.8%, GLP1R inv ag -43.8%, HEK293 tox 5.8% and GLP1R ag 16.1%.
Cc1cc2nc(-c3ccc(SCc4ccc(C(=O)O)cc4)nc3)[nH]c2cc1C was read as BRCA1 expr up 11.2µM*, Integrin act MD 13.6%, GLP1R inv ag 4.4%, HEK293 tox -2.6% and GLP1R ag 3.7%.
CC(=O)Nc1ccc(/C(C)=N/Nc2nc(Nc3cccc4ccccc34)nc(N3CCOCC3)n2)cc1 was read as BRCA1 expr up -65.3%, Integrin act MD -33.8%, GLP1R inv ag 2.82µM*, HEK293 tox -20.9% and GLP1R ag 0.6%.
Screening Cc1ccc(C(=O)c2sc3nc4c(cc3c2N)CCC4)cc1 returned BRCA1 expr up -60.5%, Integrin act MD 25.6%, GLP1R inv ag 24.5%, HEK293 tox 73.7% and GLP1R ag 6.6%.
CC(=O)Nc1ccc(NC(=O)c2cc3c(=O)n(Cc4cccnc4)ccc3nc2C)cc1 was read as GLP1R inv ag 1.8% and HEK293 tox 3.5%.
`COc1ccc(/C=C/C(=O)c2c(O)c(OC)c3occc3c2OC)cc1OC` gave BRCA1 expr up -2.2%.
`C/C(=N\NC(=S)NCc1ccccc1)c1ccc(Cl)s1` gave BRCA1 expr up -24.8%, Integrin act MD -21.0%, GLP1R inv ag -5.9%, HEK293 tox 8.7% and GLP1R ag 15.7%.
Screening CCCCCc1ccc(OCCCC[n+]2ccccc2)c(CCCCC)c1 returned BRCA1 expr up -74.4%, Integrin act MD -68.9%, GLP1R inv ag 6.31µM*, HEK293 tox inconclusive and GLP1R ag 9.6%.
